# JMJD2A Tudor inh = JMJD2A Tudor domain (human) inhibition; Potency, µM (highest dose often 114 µM), for inactives: top-dose activity change, negative = inhibition, most hits filed as inhibitors; O75164; AlphaScreen JMJD2A-Tudor / H3K4me3 peptide binding; hit rate 4.4% among 390,000; also: potency is read from the fitted curve at half-maximal effect; % is scaled to controls: 0 for no effect and ±100 for the full control effect; nearly all actives have a fitted effect of over 50% in size
# CtBP-E1A inh = blocks the CtBP interaction with E1A; AlphaScreen GST-E1A/His-CtBP binding, 1536-well; active compounds read low; activity change, % (no concentration beside the values); hit rate 0.49% among 340,000; in the data active = activity change below about -65%; inconclusive = mostly about -30% to -63%; also: % is scaled to controls: 0 for no effect and ±100 for the full control effect
#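 Steps: dispense buffer (Tris pH 8.0, NaCl 300 mM, TCEP 1 mM, BSA, Tween 20); add 5X protein mix (GST-E1A, His-CtBP, 125 nM each); pin 23 nL compound; 2 h at 37 °C, dark; add 5X beads (50 ug/mL); 1 h; read.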
# Six1-Eya2 blk = blocks human Six1 binding to Eya2; AlphaScreen GST-Six1/His-Eya2 binding, biochemical; active compounds read low; hit rate 0.56% among 360,000; AID 651725; activity change, % (test concentration not listed); in the data active = activity change below about -65%; inconclusive = mostly about -30% to -63%; also: % is scaled to controls: 0 for no effect and ±100 for the full control effect
#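 Homogeneous AlphaScreen proximity assay pairing GST-Six1 with His-tagged Eya2 (added as 5X mix: 250 nM and 500 nM) in 50 mM Tris pH 8.0, 300 mM NaCl, 1 mM TCEP. Glutathione donor and nickel acceptor beads; 1 h, 37 °C, dark.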
# HP1b binding inh = blocks HP1-beta chromodomain binding to methylated histone tails. P83916. AlphaScreen HP1-beta / biotin-H3K9me3 peptide binding. Potency, µM (highest dose often 114 µM), inactives show at the top dose activity change, negative = inhibition, hits mostly inhibitors. hit rate 0.56% among 390,000; also: potency is read from the fitted curve at half-maximal effect; nearly all actives have a fitted effect of over 70% in size
#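 Compound inhibition of the preformed complex between 50 nM HP1-beta and 50 nM biotinylated H3K9me3 peptide was read by AlphaScreen. Buffer was PBS pH 7.4 with 0.01% Tween-20. Incubations ran 30 min at room temperature, with 10 ug/mL donor/acceptor beads.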
# G9a block = blocks human histone lysine methyltransferase G9a. Potency, µM (titrated, usually from 102 µM), without a hit: at the highest dose activity, negative = inhibition, actives largely listed as inhibitors. G9a H3K9 monomethylation, AlphaScreen, 2 h. AID 504332. hit rate 8.8% among 350,000; also: potency is read from the fitted curve at half-maximal effect; % is scaled to controls: 0 for no effect and ±100 for the full control effect; nearly all actives have a fitted effect of over 75% in size
#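 Quantitative HTS format: methyltransferase activity on a biotin-tagged H3K9 peptide is measured by AlphaScreen, using a rabbit anti-monomethyl-H3K9 antibody with streptavidin donor and anti-IgG acceptor beads. Final levels are 20 nM enzyme, 500 nM peptide, 20 uM SAM; 2 h RT.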
# BAZ2B inh = BAZ2B (human) inhibition; Q9UIF8; AlphaScreen BAZ2B-H3K14Ac peptide displacement; Potency, µM (top dose mostly 114 µM), for inactives: at the top dose activity change, negative = inhibition, hits mostly inhibitors; hit rate 4.4% among 360,000; AID 504333; also: potency is read from the fitted curve at half-maximal effect; % is scaled to controls: 0 for no effect and ±100 for the full control effect; nearly all actives have a fitted effect of over 60% in size
#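 AlphaScreen displacement: compounds (up to 110uM) incubated 30 min at room temperature with a preformed 50 nM BAZ2B/50 nM biotinylated H3K14Ac peptide complex in PBS pH 7.4 with Tween-20. Donor and acceptor beads at 10 ug/mL final added, 20 min light-protected before reading.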
# Starred values were filed as active, the others as inactive; ? = inconclusive; · = no result given; [ ] = another dose, or the depositor's remark. An excerpt weighted towards active compounds, which were near 10% of everything screened. Unless noted, calls follow the shape of the dose curve; as a rule, active = well fitted inhibition curve with a large enough effect; inconclusive = small, poorly fitted or top-dose-only effect; inactive = no such curve, though single readings can be large or run the other way.
SMILES,JMJD2A Tudor inh,CtBP-E1A inh,Six1-Eya2 blk,HP1b binding inh,G9a block,BAZ2B inh
O=S(=O)(Nc1cccc2ccccc12)c1cccc2ccccc12,-21%,·,·,31%,·,·
CCC(C)NC(=O)c1nn(-c2ccc(C)cc2)nc1CO (stereo unspecified),-20%,·,·,9%,6%[59 µM],3%
COc1ccc(-c2nc(CN3CCC(C(=O)NCCCOC(C)C)CC3)c(C)o2)cc1OC,-19%,·,·,27%,8.9µM*,-8%
CCOc1ccc2nc3cc(N=Nc4ccc(N)nc4N)ccc3c(N)c2c1,56µM*,-76*,?,?,·,·
COc1cc(-c2ccno2)ccc1S(=O)(=O)N1CCN(c2ccc(F)cc2)CC1,-24%,·,·,15%,-34%[59 µM],-19%
CCCCN(CCCC)CC(O)COc1ccc(Br)cc1 (stereo unspecified),1.4µM*,-1,6,?,7.9µM*,32µM*
Cc1ccccc1-n1c(-c2ccc(=O)[nH]n2)n[nH]c1=S,?,3,-3,-2%,18µM*,?
COc1cccc(C2C(C(=O)c3ccc(C)o3)=C(O)C(=O)N2CCN2CCOCC2)c1 (stereo unspecified),-35%,0,21,67%,·,-14%
C=CCn1c(O)c(C=Nc2ccccc2)sc1=S,-12%,-4,-3,35%,50µM*,-18%
COc1ccc(C)cc1NC(=O)N1CCN(c2cc(-c3noc(C)n3)ccc2C)CC1,-23%,·,·,19%[57 µM],44%[59 µM],8%
Cc1ccc(NC(=O)c2oc3ccc(Br)cc3c2C)cc1S(=O)(=O)N1CCOCC1,-7%,2,-7,27%,·,·
Cc1nn(CCC(=O)NC(C)C)c(=O)c2nn(-c3ccccc3)c(C)c12,0%,·,·,14%,-23%[59 µM],-8%
Oc1cc(-n2cccn2)c(O)cc1-n1cccn1,0.79µM*,·,-14,2.8µM*,0.71µM*,32µM*
CCC/C=C1/CCCOC(C(=O)NCCOC)(C(F)(F)F)C1 (stereo unspecified),-6%,·,·,10%,·,·
Cc1ccc(C)c(N2CCN(C(=O)c3cc4cc5ccc(C)cc5nc4o3)CC2)c1,-24%,·,·,21%,4%[59 µM],·
S=c1nccc(-c2ccc3c(c2)CCO3)[nH]1,-20%,-1,9,16%,40µM*,-12%
COC(=O)Cn1cc(C(=O)C2CC2)c2ccccc21,5%,-2,8,16%,11%[12.7 µM],1%
COc1ccccc1CNC(=O)c1ccc(Cn2c(SCc3ccccc3)nc3cccnc32)cc1,-10%,·,·,31%,-37%[59 µM],-27%
COc1cccc(CNC(=S)Nc2ccc3c(c2)c(=O)n(C)n3C)c1,·,0,0,·,·,·
O=C(CC1C(=O)NCCN1Cc1ccccc1C(F)(F)F)NC1CCCCCC1 (stereo unspecified),-23%,-12,3,50%,45µM*,-8%[57.1 µM]
COc1ccccc1NC(=S)NNC(=S)Nc1ccc(OC(F)F)cc1,79µM*,-8,0,?,1µM*,-38%
COC(=O)C1=C(C)Nc2[nH]c(=S)[nH]c(=O)c2C1c1ccc(O)cc1 (stereo unspecified),?,6,-2,27%,8.9µM*,-18%
COc1ccc(Cl)cc1C(=O)Nc1ccccc1N1CCN(C(=O)C(C)C)CC1,-20%,-29,?,0%,8%,2%
Cc1cccc(N2C(=O)CC(Sc3nnc(C)s3)C2=O)c1 (stereo unspecified),-13%,0,-2,-2%,10µM*,-4%
O=C(CC1OC(=O)c2ccccc21)Nc1cc(Cl)ccc1N1CCCC1 (stereo unspecified),-14%,3,7,-4%,56µM*,9%
